# The source made the active and inactive calls. How the source made its calls: active means hit-call score of the fitted dose curve at least 0.9, where 1 is the maximum; inactive means score below 0.9.
# Experiments:
# Conditions in all cases: mRNA level, 48 h; actives raise or lower the signal
# [1] = read-out: Cytochrome P450 (CYP1A2), CYP1A2 (gene 1544); experiment: LTEA_HepaRG_CYP1A2: Life Technologies and Expression Analysis (LTEA) Assay for Cytochrome P450 (CYP1A2) using HepaRG (AID 2283479);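 on AC50: TaqMan qRT-PCR transcript level normalized to ACTB GAPDH and POLR2A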
# Summary of the method: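 CYP1A2 transcript measured by TaqMan qRT-PCR against three housekeeping genes after 48-hour chemical exposure of HepaRG cells. Eight-point half-log series topping at 100 uM in 0.5% DMSO, duplicates; gain or loss fitted relative to vehicle.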
# [2] = read-out: cysteine-aspartic acid protease (CASP8), CASP8 (gene 841); experiment: LTEA_HepaRG_CASP8: Life Technologies and Expression Analysis (LTEA) Assay for cysteine-aspartic acid protease (CASP8) using HepaRG (AID 2283480)
# Summary of the method: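 HepaRG, 48 h exposure, duplicate wells; 8 conc, half-log from 100 uM, 0.5% DMSO. Serum-free induction medium. CASP8 mRNA by TaqMan qRT-PCR, norm. ACTB/GAPDH/POLR2A; gain/loss fitted vs DMSO.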
# [3] = read-out: Cytochrome P450 (CYP2B6), CYP2B6 (gene 1555); experiment: LTEA_HepaRG_CYP2B6: Life Technologies and Expression Analysis (LTEA) Assay for Cytochrome P450 (CYP2B6) using HepaRG (AID 2283481)
# Summary of the method: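 CYP2B6 transcript level quantified by qRT-PCR against three housekeeping genes, fitted bidirectionally relative to DMSO. HepaRG cultures received chemicals for 48 h, 8-point half-log series from 100 uM in 0.5% DMSO, duplicate wells, serum-free induction medium.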
# [4] = read-out: Cytochrome P450 2C19 (Homo sapiens) (UniProt P33261); experiment: LTEA_HepaRG_CYP2C19: Life Technologies and Expression Analysis (LTEA) Assay for CYP2C19 using HepaRG (AID 2283482)
# Summary of the method: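 CYP2C19 transcript levels by qRT-PCR, normalized to three housekeeping genes, in HepaRG cells after 48 h chemical exposure. Eight-point half-log series topping at 100 uM, 0.5% DMSO vehicle. Increases and decreases both fitted against DMSO.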
# CYP2C8 (gene 1558) = experiment: LTEA_HepaRG_CYP2C8: Life Technologies and Expression Analysis (LTEA) Assay for CYP2C8 using HepaRG (AID 2283483)
# Summary of the method: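 CYP2C8 mRNA induction or loss, by qRT-PCR normalized to ACTB/GAPDH/POLR2A, is read in HepaRG cells after 48 h treatment. Concentrations run from 100 uM down in half-log dilutions, with 0.5% DMSO as vehicle and baseline.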
# CYP2C9 (gene 1559) = experiment: LTEA_HepaRG_CYP2C9: Life Technologies and Expression Analysis (LTEA) Assay for CYP2C9 using HepaRG (AID 2283484)
# Summary of the method: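 Cells plated 48 h, switched to serum-free induction medium, then treated in duplicate for 48 h at eight concentrations (max 100 uM, 0.5% DMSO). RNA then analysed by qRT-PCR for CYP2C9; curves fitted in both directions relative to DMSO.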
# CYP4A11 (gene 1579) = experiment: LTEA_HepaRG_CYP4A11: Life Technologies and Expression Analysis (LTEA) Assay for CYP4A11 using HepaRG (AID 2283486)
# Summary of the method: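 Readout is CYP4A11 transcript level by qRT-PCR, normalized to three housekeeping genes and fitted bidirectionally against 0.5% DMSO. Human HepaRG cells were treated 48 h, in duplicate, with an 8-point half-log series topping at 100 uM.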
# [5] = read-out: Cytochrome P450 3A4 (Homo sapiens) (UniProt P08684); experiment: LTEA_HepaRG_CYP3A4: Life Technologies and Expression Analysis (LTEA) Assay for CYP3A4 using HepaRG (AID 2283487)
# Summary of the method: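 HepaRG, 48 h exposure, 8-pt CRC from 100 uM (half-log), 0.5% DMSO, duplicates; serum-free induction medium. Readout: CYP3A4 mRNA, qRT-PCR, ACTB/GAPDH/POLR2A normalization. Bidirectional fit vs DMSO.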
# [6] = read-out: DNA damage-inducible transcript 3 (DDIT3), DDIT3 (gene 1649); experiment: LTEA_HepaRG_DDIT3: Life Technologies and Expression Analysis (LTEA) Assay for DNA damage-inducible transcript 3 (DDIT3) using HepaRG (AID 2283488)
# Summary of the method: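 Changes in DDIT3 transcript, in either direction relative to 0.5% DMSO vehicle, were quantified by TaqMan qRT-PCR after 48 h chemical exposure of HepaRG cells at 8 concentrations, maximum 100 uM.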
# [7] = read-out: Pro-epidermal growth factor (Homo sapiens) (UniProt P01133); experiment: LTEA_HepaRG_EGF: Life Technologies and Expression Analysis (LTEA) Assay for Epidermal growth factor (EGF) using HepaRG (AID 2283489)
# Summary of the method: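 EGF transcript measured by Fluidigm TaqMan qRT-PCR with three housekeeping genes for normalization, 48 h after dosing HepaRG cultures in duplicate (top 100 uM, half-log steps, 0.5% DMSO vehicle). Gain or loss relative to DMSO fitted.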
# [8] = read-out: Early growth response protein 1 (EGR1) transcription factor, EGR1 (gene 1958); experiment: LTEA_HepaRG_EGR1: Life Technologies and Expression Analysis (LTEA) Assay for Early growth response protein 1 (EGR1) transcription factor using HepaRG (AID 2283490)
# Summary of the method: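 Read-out is EGR1 mRNA level by qRT-PCR, normalized to three housekeeping genes and analysed for gain or loss of signal against 0.5% DMSO. Source cells: human HepaRG, treated 48 h at up to 100 uM in half-log dilutions.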
# [9] = read-out: Ezrin (EZR), EZR (gene 7430); experiment: LTEA_HepaRG_EZR: Life Technologies and Expression Analysis (LTEA) Assay for Ezrin (EZR) using HepaRG (AID 2283491)
# Summary of the method: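 Read-out is EZR transcript level by qRT-PCR, normalized to three housekeeping genes and fitted bidirectionally against the DMSO control. Human HepaRG cells received test chemicals for 48 h at eight half-log concentrations up to 100 uM in 0.5% DMSO.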
# [10] = read-out: Cytochrome P450 3A7 (Homo sapiens) (UniProt P24462); experiment: LTEA_HepaRG_CYP3A7: Life Technologies and Expression Analysis (LTEA) Assay for CYP3A7 using HepaRG (AID 2283492)
# Summary of the method: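 CYP3A7 transcript measured by qRT-PCR (ACTB, GAPDH, POLR2A normalization) after 48 h chemical exposure of HepaRG cells in duplicate. Eight half-log concentrations, maximum 100 uM, 0.5% DMSO vehicle; bidirectional curve fitting against DMSO baseline.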
# CYP3A5 (gene 1577) = experiment: LTEA_HepaRG_CYP3A5: Life Technologies and Expression Analysis (LTEA) Assay for CYP3A5 using HepaRG (AID 2283493)
# Summary of the method: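 mRNA induction or loss of CYP3A5 assessed in HepaRG after 48 h dosing, 100 uM top concentration, duplicate wells; TaqMan qRT-PCR with ACTB, GAPDH, POLR2A normalization; 0.5% DMSO as negative control.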
# [11] = read-out: Fatty Acid-Binding Protein 1 (FABP1), FABP1 (gene 2168); experiment: LTEA_HepaRG_FABP1: Life Technologies and Expression Analysis (LTEA) Assay for Fatty Acid-Binding Protein 1 (FABP1) using HepaRG (AID 2283494)
# Summary of the method: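 HepaRG, 48 h post-plating switched to serum-free induction medium, then dosed 48 h (duplicate, 8 pts, ≤100 uM, 0.5% DMSO). RNA → Fluidigm TaqMan qRT-PCR, FABP1 normed to ACTB/GAPDH/POLR2A. Bidirectional curve fit vs DMSO.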
# [12] = read-out: Cytochrome P450 4A22 (Homo sapiens) (UniProt Q5TCH4); experiment: LTEA_HepaRG_CYP4A22: Life Technologies and Expression Analysis (LTEA) Assay for Cytochrome P450 4A22 (CYP4A22) using HepaRG (AID 2283495)
# Summary of the method: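 Gene expression measured by qRT-PCR against three housekeeping genes (ACTB, GAPDH, POLR2A), with gain or loss fitted relative to 0.5% DMSO vehicle. HepaRG cultures received 48 h chemical treatment, top concentration 100 uM, half-log steps, duplicate wells.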
# [13] = read-out: Cytochrome P450 7A1 (Homo sapiens) (UniProt P22680); experiment: LTEA_HepaRG_CYP7A1: Life Technologies and Expression Analysis (LTEA) Assay for Cytochrome P450 7A1 (CYP7A1) using HepaRG (AID 2283496)
# Summary of the method: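 Gene expression endpoint in human HepaRG liver cells treated for 48 h with test chemicals (up to 100 uM, 0.5% DMSO). Values come from bidirectional concentration-response fitting versus DMSO.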
# [14] = read-out: Glutathione S-Transferase (GSTA2), GSTA2 (gene 2939); experiment: LTEA_HepaRG_GSTA2: Life Technologies and Expression Analysis (LTEA) Assay for Glutathione S-Transferase (GSTA2) using HepaRG (AID 2283497)
# Summary of the method: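 HepaRG, 48 h dosing, 8-pt half-log CRC from 100 uM, 0.5% DMSO vehicle, n=2; RNA → Fluidigm TaqMan qRT-PCR; GSTA2 vs ACTB/GAPDH/POLR2A; gain/loss fit vs DMSO.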
# [15] = read-out: Glutamate-cysteine ligase catalytic (GCLC), GCLC (gene 2729); experiment: LTEA_HepaRG_GCLC: Life Technologies and Expression Analysis (LTEA) Assay for Glutamate-cysteine ligase catalytic (GCLC) using HepaRG (AID 2283498)
# Summary of the method: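 Read-out is GCLC transcript level by Fluidigm-based TaqMan qRT-PCR, normalized to three housekeeping genes and fitted in both directions relative to 0.5% DMSO. Human HepaRG cells received chemicals for 48 h, up to 100 uM.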
# CYP2E1 (gene 1571) = experiment: LTEA_HepaRG_CYP2E1: Life Technologies and Expression Analysis (LTEA) Assay for CYP2E1 using HepaRG (AID 2283485)
# Summary of the method: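 Differentiated HepaRG cells were treated in duplicate for 48 h with chemicals in 0.5% DMSO, from 100 uM downward in half-log dilutions. RNA was then analysed by qRT-PCR for CYP2E1 induction or loss.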
# Chain of Cytochrome P450 3A4 (Homo sapiens) (P08684 whole entry, looked up): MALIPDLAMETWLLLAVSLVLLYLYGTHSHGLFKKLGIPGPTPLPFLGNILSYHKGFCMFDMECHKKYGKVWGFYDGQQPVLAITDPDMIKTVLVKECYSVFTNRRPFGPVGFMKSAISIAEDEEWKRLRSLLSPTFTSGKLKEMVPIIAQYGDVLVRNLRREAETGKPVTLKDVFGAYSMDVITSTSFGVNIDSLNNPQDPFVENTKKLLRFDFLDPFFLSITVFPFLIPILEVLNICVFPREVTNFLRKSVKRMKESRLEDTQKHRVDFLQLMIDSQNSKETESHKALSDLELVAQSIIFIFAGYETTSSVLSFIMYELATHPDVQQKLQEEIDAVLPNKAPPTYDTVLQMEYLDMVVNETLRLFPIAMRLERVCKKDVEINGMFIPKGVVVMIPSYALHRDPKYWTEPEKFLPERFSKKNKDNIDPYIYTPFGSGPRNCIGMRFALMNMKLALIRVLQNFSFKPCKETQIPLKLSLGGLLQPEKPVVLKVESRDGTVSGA
# Chain of Cytochrome P450 2C19 (Homo sapiens) (P33261 whole entry, looked up): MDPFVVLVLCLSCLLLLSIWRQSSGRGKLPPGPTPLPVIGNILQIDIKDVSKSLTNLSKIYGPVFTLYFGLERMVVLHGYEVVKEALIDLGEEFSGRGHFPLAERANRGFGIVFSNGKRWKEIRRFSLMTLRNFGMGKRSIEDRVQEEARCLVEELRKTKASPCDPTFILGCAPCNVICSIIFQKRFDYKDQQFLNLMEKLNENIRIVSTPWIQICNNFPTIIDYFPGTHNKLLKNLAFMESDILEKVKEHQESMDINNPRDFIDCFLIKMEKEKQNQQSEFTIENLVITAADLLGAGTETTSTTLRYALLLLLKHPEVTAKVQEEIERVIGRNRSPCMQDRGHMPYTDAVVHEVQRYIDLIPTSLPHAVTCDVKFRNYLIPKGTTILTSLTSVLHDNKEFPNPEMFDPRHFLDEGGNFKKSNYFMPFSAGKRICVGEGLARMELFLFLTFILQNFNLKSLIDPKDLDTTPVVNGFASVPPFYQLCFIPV
# Chain of Cytochrome P450 3A7 (Homo sapiens) (P24462 whole entry, looked up): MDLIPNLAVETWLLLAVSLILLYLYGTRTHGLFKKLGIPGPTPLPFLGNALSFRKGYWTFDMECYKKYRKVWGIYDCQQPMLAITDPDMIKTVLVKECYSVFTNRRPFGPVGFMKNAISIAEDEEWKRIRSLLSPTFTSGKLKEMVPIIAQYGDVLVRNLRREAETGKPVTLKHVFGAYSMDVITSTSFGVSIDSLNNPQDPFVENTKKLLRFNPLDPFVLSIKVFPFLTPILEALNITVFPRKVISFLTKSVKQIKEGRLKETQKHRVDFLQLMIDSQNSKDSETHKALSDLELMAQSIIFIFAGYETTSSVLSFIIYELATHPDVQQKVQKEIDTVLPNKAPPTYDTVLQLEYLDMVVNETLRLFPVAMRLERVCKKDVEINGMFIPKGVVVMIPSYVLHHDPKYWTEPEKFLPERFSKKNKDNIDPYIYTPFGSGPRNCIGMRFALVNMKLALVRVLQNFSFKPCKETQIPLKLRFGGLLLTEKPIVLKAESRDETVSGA
smiles,measurement,setting,value
C1=CCCC=CCCC=CCC1,outcome,[1],inactive
same,outcome,[2],inactive
same,outcome,[3],inactive
same,outcome,[4],inactive
same,outcome,CYP2C8 (gene 1558),inactive
same,outcome,CYP2C9 (gene 1559),inactive
same,outcome,CYP4A11 (gene 1579),inactive
same,outcome,[5],inactive
same,outcome,[6],inactive
same,outcome,[7],inactive
same,outcome,[8],inactive
same,outcome,[9],inactive
same,outcome,[10],inactive
same,outcome,CYP3A5 (gene 1577),inactive
same,outcome,[11],inactive
same,outcome,[12],inactive
same,outcome,[13],inactive
same,outcome,[14],inactive
same,outcome,[15],inactive
CCOC(=O)c1ccc(C2CCC(NC[C@H](O)COc3ccc(O)c(NS(C)(=O)=O)c3)CC2)cc1 (stereo partly specified),outcome,[1],inactive
same,outcome,[2],inactive
same,outcome,[3],inactive
same,outcome,[4],inactive
same,outcome,CYP2C8 (gene 1558),inactive
same,outcome,CYP2C9 (gene 1559),inactive
same,outcome,CYP2E1 (gene 1571),inactive
same,outcome,CYP4A11 (gene 1579),inactive
same,outcome,[5],inactive
same,outcome,[6],inactive
same,outcome,[7],inactive
same,outcome,[8],inactive
same,outcome,[9],inactive
same,outcome,CYP3A5 (gene 1577),inactive
same,outcome,[12],inactive
same,outcome,[13],inactive
same,outcome,[14],inactive
same,outcome,[15],inactive
Cn1c(=O)c2c(ncn2C)n(C)c1=O,outcome,[1],inactive
same,outcome,[2],inactive
same,AC50,[3],50 µM (active)
same,outcome,[4],inactive
same,outcome,CYP2C8 (gene 1558),inactive
same,outcome,CYP2C9 (gene 1559),inactive
same,outcome,CYP2E1 (gene 1571),inactive
same,outcome,CYP4A11 (gene 1579),inactive
same,outcome,[5],inactive
same,outcome,[6],inactive
same,outcome,[8],inactive
same,outcome,[9],inactive
same,outcome,[10],inactive
same,outcome,CYP3A5 (gene 1577),inactive
same,outcome,[11],inactive
same,outcome,[12],inactive
same,outcome,[13],inactive
same,outcome,[14],inactive
same,outcome,[15],inactive
CCCCCCCCCCCCc1ccccc1,outcome,[1],inactive
same,outcome,[2],inactive
same,outcome,[3],inactive
same,outcome,[4],inactive
same,outcome,CYP2C8 (gene 1558),inactive
same,outcome,CYP2C9 (gene 1559),inactive
same,outcome,CYP4A11 (gene 1579),inactive
same,outcome,[5],inactive
same,outcome,[6],inactive
same,outcome,[7],inactive
same,outcome,[8],inactive
same,outcome,[9],inactive
same,outcome,CYP3A5 (gene 1577),inactive
same,outcome,[12],inactive
same,outcome,[13],inactive
same,outcome,[14],inactive
same,outcome,[15],inactive
Nc1cccc(N)c1,AC50,[1],33 µM (active)
same,outcome,[2],inactive
same,outcome,[3],inactive
same,outcome,[4],inactive
same,outcome,CYP2C8 (gene 1558),inactive
same,outcome,CYP2C9 (gene 1559),inactive
same,outcome,CYP4A11 (gene 1579),inactive
same,outcome,[5],inactive
same,outcome,[6],inactive
same,outcome,[7],inactive
same,outcome,[8],inactive
same,outcome,[9],inactive
same,outcome,[10],inactive
same,outcome,CYP3A5 (gene 1577),inactive
same,outcome,[11],inactive
same,outcome,[12],inactive
same,outcome,[13],inactive
same,outcome,[14],inactive
same,outcome,[15],inactive
CCOCCOCCOCCO,outcome,[1],inactive
same,outcome,[2],inactive
same,outcome,[3],inactive
same,outcome,[4],inactive
same,outcome,CYP2C8 (gene 1558),inactive
same,outcome,CYP2C9 (gene 1559),inactive
same,outcome,CYP2E1 (gene 1571),inactive
same,outcome,CYP4A11 (gene 1579),inactive
same,outcome,[5],inactive
same,outcome,[6],inactive
same,outcome,[7],inactive
same,outcome,[8],inactive
same,outcome,[9],inactive
same,outcome,CYP3A5 (gene 1577),inactive
same,outcome,[11],inactive
same,outcome,[12],inactive
same,outcome,[13],inactive
same,outcome,[14],inactive
same,outcome,[15],inactive

# Reference: PubChem BioAssay (EPA / NIEHS)
